IL1B secr inh: inflammasome signaling inhibition, IL-1 beta readout | THP-1 LPS/ATP IL-1B secretion, AlphaLISA, 16 h; active compounds read low | activity change, % at 57.5 µM | hit rate 4.7% among 360,000 | AID 743279; in the data active = activity change below about -50%; inconclusive = mostly about -30% to -49%
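THP-1 cells pretreated 1 hr with compounds (up to 57.5 uM final), then stimulated with LPS (250 ng/mL final) plus ATP (1.25 mM final); secreted IL-1B measured by AlphaLISA after 16 hr, decreased signal indicating inhibition.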
HT1080-NT tox: kills 2HG-producing HT-1080-NT fibrosarcoma cells | Potency, µM (top dose mostly 46.1 µM), for inactives: at the highest dose activity, negative = less viability, usual class: cytotoxic | HT-1080-NT fibrosarcoma viability, CellTiter-Glo ATP luminescence, 48 h | hit rate 1.6% among 360,000;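 also: NT is the 2HG producing partner of a matched IDH1 knockdown line; potency is read from the fitted curve at half-maximal effect; 0% = DMSO-treated cells and -100% = media-only wells without cells; nearly all actives have a fitted effect of over 55% in size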
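Luminescent CellTiter-Glo readout after 48 hours of compound exposure at 37 degrees C defined viability of HT-1080-NT cells. Activity was normalized to DMSO wells and cell-free media wells; concentration-response curves were fitted and assigned curve classes.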
HT1080 IDH1KD tx: kills HT-1080 cells with IDH1 knockdown | HT-1080 IDH1 knockdown viability, ATP luminescence, 48 h | Potency, µM (highest dose often 46.1 µM), for inactives: top-dose activity, negative = toxicity, most hits filed as cytotoxic | hit rate 2% among 360,000 | AID 686971;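 also: potency is read from the fitted curve at half-maximal effect; 0% = DMSO wells and -100% = cell-free medium wells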
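Viability of IDH1-knockdown HT-1080 fibrosarcoma cells was assessed by CellTiter-Glo after 48 h at 37 °C with titrated compound; concentration-effect curves were classified by fit quality and response size.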
DT40 TDP1 CPT: growth inhibition of DT40 Tdp1-/-;hTDP1 cells with camptothecin (screen for TDP1 inhibitors) | chicken DT40 Tdp1-/-;hTDP1 cells + 20 nM CPT, ATP luminescence, 48 h | Potency, µM (highest dose often 46.2 µM), for inactives: top-dose activity change, negative = growth inhibition, usual class: inhibitors | hit rate 12% among 420,000 | AID 686979; also: potency is read from the fitted curve at half-maximal effect; nearly all actives have a fitted effect of over 55% in size
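Cell growth measured by CellTiter-Glo luminescence after a minimum 48 h, 37 C compound exposure with 20 nM CPT in Tdp1-knockout DT40 cells stably expressing hTDP1, seeded 400/well; qHTS titration format.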
DT40 TDP1 no CPT: qHTS for Inhibitors of human tyrosyl-DNA phosphodiesterase 1 (TDP1): qHTS in cells in absence of CPT; DT40 Tdp1-/- hTDP1 cells, no CPT, ATP luminescence, 48 h; Potency, µM (top dose mostly 46.2 µM), without a hit: at the top dose activity change, negative = growth inhibition, actives largely listed as inhibitors; hit rate 15% among 420,000; AID 686978, 2013; also: potency is read from the fitted curve at half-maximal effect; nearly all actives have a fitted effect of over 55% in size
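No-CPT arm: Tdp1-/-;hTDP1 DT40 cells (400/well) plus compounds, incubated ≥48 hr at 37 °C. Readout CellTiter-Glo luminescence.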
uPA generation: cell surface uPA generation inhibition; cell surface uPA generation assay, qHTS; Potency, µM (highest dose often 38.3 µM), for the others: at the top dose activity change, negative = inhibition, hits mostly inhibitors; hit rate 0.31% among 330,000; active = well fitted inhibition curve with a large enough effect; inconclusive = small, poorly fitted or top-dose-only effect; inactive = no such curve, though single readings can be large or run the other way; tested in mouse RAW 264.7 cells; also: potency is read from the fitted curve at half-maximal effect; nearly all actives have a fitted effect of over 55% in size
An asterisk follows results filed as active; u = inconclusive; x = no result shown; [ ] = remark or other dose. The list is not random: actives were taken first. Their share in the collection is about 19%. Unless noted, calls follow the shape of the dose curve; as a rule, active = well fitted curve in the direction sought with a large enough effect; inconclusive = small, poorly fitted or top-dose-only effect, or another doubt; inactive = no such curve, though single readings can be large; an effect the other way counts as inactive or inconclusive. Unless noted, % is scaled to controls: 0 for no effect and ±100 for the full control effect.

SMILES	IL1B secr inh	HT1080-NT tox	HT1080 IDH1KD tx	DT40 TDP1 CPT	DT40 TDP1 no CPT	uPA generation
CCCCCCCCNS(=O)(=O)CCNCc1ccc(OC)cc1	-61*	-25%	u	u	u	6%
CS(=O)(=O)N(CC(=O)Nc1cccc([N+](=O)[O-])c1)c1ccccc1	-10	2%	-2%	-12%	-20%	-3%
C[C@H]1NS(=O)(=O)c2ccc(Br)cc2O[C@H]1c1ccccc1	33	0%	-6%	4%	-2%	-2%
CC(C)CN1CCCC2(CCN(C(=O)c3ccco3)CC2)C1	x	x	x	10%	-4%	x
O=C(Cc1ccccc1F)NCC1(N2CCOCC2)CCCCC1	6	-2%	9%	-7%	-2%	3%
CCOc1cccc(-c2cc(NCCc3ccccn3)n3nccc3n2)c1	6	5%	18%	u	u	x
CC(=O)Nc1ccc(NS(=O)(=O)c2ccc3c(c2)CCCN3C(C)=O)cc1	x	x	x	4%	2%	x
COc1ccc(C(O)(CCN2CCCCC2)C2CCCCC2)cc1 (configuration not stated)	-18	-19%	-8%	u	21µM*	-10%
N#Cc1c([N+](=O)[O-])cc([N+](=O)[O-])cc1S(=O)(=O)Cc1ccccc1	-112*	21µM*	2.9µM*	0.21µM*	0.18µM*	-10%
COc1ccc(C(NC(C)=O)c2nccc3cc(OC)c(OC)cc23)cc1OC (configuration not stated)	0	3%	1%	-10%	3%	8%
CCOc1ccc2[nH]c(SCC(=O)OC)c([N+](=O)[O-])c2c1	21	0%	-7%	6.5µM*	4.6µM*	-1%
CC(C)c1nn2c(=O)cc(COC(=O)c3ccco3)nc2s1	x	x	x	-16%	20%	x
CCOC(=O)N1CCN(CCC(=O)Nc2ccc(C)cc2)CC1	14	16%	8%	-9%	3%	2%
CSc1ccc(CN2CCC(C)(Oc3cnc(Cl)c4ccccc34)C2)cc1 (configuration not stated)	12	-7%	-3%	u	u	x
Cc1cc2[nH]c3ccccc3c2c(C)n1	-94*	-30%	u	u	16µM*	-6%
Cc1sc(NC(=O)c2ccco2)c(C(c2cccnc2)N2CCCC2)c1C (configuration not stated)	-29	u	u	2.9µM*	2.3µM*	x
COc1ccc(Cn2c(SCC(=O)NCc3ccc(Cl)cc3)nc3ccsc3c2=O)cc1	x	x	x	u	-22%	x
NC(=O)N[C@@H](CCC(=O)O)C(=O)O	x	x	x	1%	-7%	x
COc1ccc2[nH]cc(CCNc3cc(-c4ccccc4OC)ncn3)c2c1	x	x	x	16µM*	u	x
CCn1c(=O)n(C)c2c(=O)n(C)c(=O)n(C)c21	14	-2%	1%	3%	-5%	-1%
COc1ccc(-c2[nH]ncc2CN2CCC(O)(c3ccc(Cl)cc3)CC2)cc1	-59*	u	u	u	10µM*	-2%
CC1CCN(C(=S)c2ccc3c(c2)OCO3)CC1	-13	4%	13%	-20%	2%	x
COc1ccccc1CN(C)C(=O)CN1CCN(C(=O)c2cccs2)CC1	4	-3%	-3%	u	u	6%

Compound activity (PubChem BioAssay)
